Data published in PubChem BioAssay (EPA / NIEHS).
Results filed as inconclusive are left out. Calls of active or inactive are those of the source. Rule for the calls, unless noted: active = hit-call score of the fitted dose curve at least 0.9, where 1 is the maximum; inconclusive = response in the unintended direction; inactive = score below 0.9.

Columns and labels:
[1] = target: Nuclear receptor subfamily 1 group I member 2 (Homo sapiens) (UniProt O75469); experiment: NVS_NR_hPXR: NovaScreen (NVS) Nuclear Receptor Binding Assay for human Pregnane X Receptor (PXR) (AID 2283365);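 note: a drop in FRET signal versus DMSO baseline means the compound binds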
Procedure, shortened: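 Binding was measured by time-resolved fluorescence resonance energy transfer after a 2 h exposure of extracted human PXR protein without cells. Compounds were first tested at 25 uM in duplicate, with concentration series for actives; DMSO defined baseline.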

[2] = target: Estrogen receptor beta (Homo sapiens) (UniProt Q92731); experiment: OT_ER_ERbERb_1440: Odyssey Thera (OT) 24-hour HEK293T Protein-Complementation Assay for Estrogen Receptor-beta/-beta Homodimer (AID 2283380);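 note: fluorescence gain from ER beta LBD homodimer complementation read by laser scanning cytometry; scored as signal increase over DMSO baseline for both agonists and antagonists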
Procedure, shortened: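 HEK293T cells stably expressing human ER-beta LBD (aa 310-547) PCA homodimer pair, dosed 24 h; formaldehyde-fixed, Draq5-stained. Readout: increase in nuclear (agonist) or nuclear plus cytoplasmic (antagonist) fluorescence intensity versus DMSO, gain-of-signal fitting.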

[3] = target: Bile acid receptor (Homo sapiens) (UniProt Q96RI1); experiment: OT_FXR_FXRSRC1_0480: Odyssey Thera (OT) 8-hour HEK293T Protein-Complementation Assay for Farnesoid X receptor/SRC-1 Co-activator (AID 2283383)
Procedure, shortened: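 HEK293T protein-fragment complementation assay: FXR and SRC-1 coactivator are fused to reporter fragments, and their interaction restores a fluorescent reporter. Readout was taken 8 h after dosing, with gain of signal fit relative to DMSO.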

[4] = target: Bile acid receptor (Homo sapiens) (UniProt Q96RI1); experiment: OT_FXR_FXRSRC1_1440: Odyssey Thera (OT) 24-hour HEK293T Protein-Complementation Assay for Farnesoid X receptor/SRC-1 Co-activator (AID 2283384)
Procedure, shortened: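 HEK293T cells, 24 h after chemical dosing. FXR–SRC-1 coactivator interaction read as fluorescence from protein-fragment complementation of a split reporter. Gain of signal fitted against DMSO baseline.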

[5] = target: Retinoic acid receptor RXR-alpha (Homo sapiens) (UniProt P19793); experiment: OT_NURR1_NURR1RXRa_0480: Odyssey Thera (OT) 8-hour HEK293T Protein Complementation Assay for Nurr1/retinoid X receptor (RXR) (AID 2283385)
Procedure, shortened: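 HEK293T cells expressing Nurr1 and RXRα fused to reporter fragments (protein-fragment complementation); fluorescence measured 8 h after dosing. Gain of signal fitted relative to DMSO.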

[6] = target: Retinoic acid receptor RXR-alpha (Homo sapiens) (UniProt P19793); experiment: OT_NURR1_NURR1RXRa_1440: Odyssey Thera (OT) 24-hour HEK293T Protein Complementation Assay for Nurr1/retinoid X receptor (RXR) (AID 2283386)
Procedure, shortened: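 HEK293T protein-fragment complementation of Nurr1 and RXRα fused to reporter fragments; compounds 24 h. Fluorescence gain from reconstituted reporter fitted versus DMSO.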

[7] = target: Peroxisome proliferator-activated receptor gamma (Homo sapiens) (UniProt P37231); experiment: OT_PPARg_PPARgSRC1_0480: Odyssey Thera (OT) 8-hour Protein-Complementation Assay for Peroxisome Proliferator-activated Receptor Gamma / SRC-1 Co-activator (AID 2283387);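 note: nuclear to cytoplasmic split Venus YFP fluorescence ratio reporting PPARg SRC-1 interaction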
Procedure, shortened: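 Split-YFP (IFP1/IFP2) PPARg/SRC-1 reporter, HEK293T, 37 °C, 5% CO2; 8 h compound; formaldehyde fix + Draq5; high-content imaging, N/C ratio, ≥350 cells/image, positive direction vs DMSO.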

[8] = target: Peroxisome proliferator-activated receptor gamma (Homo sapiens) (UniProt P37231); experiment: OT_PPARg_PPARgSRC1_1440: Odyssey Thera (OT) 24-hour Protein-Complementation Assay for Peroxisome Proliferator-activated Receptor Gamma/ SRC-1 Co-activator (AID 2283388);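 note: nuclear to cytoplasmic ratio of reconstituted Venus YFP fluorescence in fixed imaged cells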
Procedure, shortened: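 Transient HEK293T, YFP fragments 1-158/159-239 (mutant IFP1/IFP2) fused to PPARg/SRC-1; 24 h dosing; fix 4% formaldehyde, Draq5; Opera imaging 488/635 nm; N/C ratio, gain vs DMSO.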

[9] = CEETOX_H295R_11DCORT: CeeTox H295R High-throughput Steroidogenesis Assay for 11-Deoxycortisol (11DCORT) (AID 2283432; active = hit-call score of the fitted dose curve at least 0.9, where 1 is the maximum; inactive = score below 0.9;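 for AC50: human adrenal H295R cells prestimulated with 10 µM forskolin for 48 h; 11-deoxycortisol secreted into the medium measured by LC-MS/MS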); details: actives raise or lower the signal
Procedure, shortened: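 Steroidogenesis in human H295R cells: 48 h chemical exposure after forskolin priming, 11-deoxycortisol measured by LC-MS/MS.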

[10] = target: rat Androgen Receptor (AR), Ar (gene 24208) (UniProt P15207); experiment: NVS_NR_rAR: NovaScreen (NVS) Nuclear Receptor Binding Assay for rat Androgen Receptor (AR) (AID 2283366)
Procedure, shortened: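 Cell-free radioligand binding on extracts of prostate from testosterone-pretreated rats, read by filter-based scintillation counting 18 h after dosing. Loss of bound signal fitted positively versus DMSO; primary screen in duplicate at 25 uM, actives followed up in concentration series.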

[11] = target: Agonist Androgen Response Element (ARE), AR (gene 367) (UniProt P10275); experiment: OT_AR_ARELUC_AG_1440: Odyssey Thera (OT) 24-hour CHO-K1 Luciferase Assay for Agonist Androgen Response Element (ARE) (AID 2283379)
Procedure, shortened: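 Seed CHO-K1 cells; dose compounds for 24 h; add D-luciferin plus ATP in PBS; read luminescence. Signal increase relative to vehicle defines agonist activity, with at least 3 replicate wells per sample.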

[12] = target: Peroxisome proliferator-activated receptor gamma (Homo sapiens) (UniProt P37231); experiment: NVS_NR_hPPARg: NovaScreen (NVS) Nuclear Receptor Binding Assay for human Peroxisome Proliferator-activated Receptor gamma (PPARg) (AID 2283370)
Procedure, shortened: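 Fluorescence polarization measures competitive binding to extracted PPARg in a cell-free format. Reading is taken at 2 h; activity is signal loss relative to DMSO. Screening at 25 uM in duplicate preceded confirmatory dose series.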

[13] = target: guinea pig Sigma Receptor, Non-selective Binding, SIGMAR1 (gene 100135589) (UniProt Q60492); experiment: NVS_OR_gSIGMA_NonSelective: NovaScreen (NVS) Nuclear Receptor Binding Assay for guinea pig Sigma Receptor, Non-selective Binding (AID 2283367)
Procedure, shortened: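 Guinea pig brain membranes, cell-free radioligand binding; read 1 h after dosing by filter-based scintillation counting. Loss of signal vs DMSO baseline taken as displacement. Primary screen single concentration 25 uM in duplicate; actives retested in concentration series.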

[14] = tested on: guinea pig Dopamine Transporter (DAT), gene 100714898; experiment: NVS_TR_gDAT: NovaScreen (NVS) Transporter Assay for guinea pig Dopamine Transporter (DAT) (AID 2283369);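 note: active compounds lower bound radioligand signal relative to DMSO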
Procedure, shortened: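 Test chemicals were incubated 2 h with guinea pig striatal membranes and a radioligand; bound label was separated by filtration and counted. Screening ran at 25 uM, followed by concentration-response testing to a 50 uM maximum.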

[15] = target: human Dopamine Transporter (DAT), SLC6A3 (gene 6531) (UniProt Q01959); experiment: NVS_TR_hDAT: NovaScreen (NVS) Transporter Assay for human Dopamine Transporter (DAT) (AID 2283374);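 note: activity means loss of bound radioligand signal relative to DMSO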
Procedure, shortened: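 Cell-free radioligand binding to extracted human DAT protein, read 1 h after dosing by filter-based scintillation counting. Loss of specific binding scored against DMSO baseline; primary screen in duplicate at 25 uM, actives then run in concentration series.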

[16] = target: human Norepinephrine Transporter (NET), SLC6A2 (gene 6530) (UniProt P23975); experiment: NVS_TR_hNET: NovaScreen (NVS) Transporter Assay for human Norepinephrine Transporter (NET) (AID 2283377);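 note: cell-free membrane protein extracted from CHO cells expressing human NET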
Procedure, shortened: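 Radioligand binding to human NET in cell-free CHO-derived protein preparations, read by filter-based scintillation counting 1 hour after dosing. Loss of signal versus DMSO baseline indicated displacement; primary screening in duplicate at 25 uM, actives then titrated.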

[17] = target: rat Serotonin Transporter (SERT), Slc6a4 (gene 25553) (UniProt P31652); experiment: NVS_TR_rSERT: NovaScreen (NVS) Transporter Assay for rat Serotonin Transporter (SERT) (AID 2283375)
Procedure, shortened: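 Steps: rat forebrain membranes dosed with chemical (25 uM duplicate primary; concentration series for actives); 1 h incubation; labelled ligand bound, filtered, counted by scintillation. Activity scored as signal loss vs DMSO.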

Sequence of Estrogen receptor beta (Homo sapiens) (Q92731 whole entry, looked up, the tested form may be a part): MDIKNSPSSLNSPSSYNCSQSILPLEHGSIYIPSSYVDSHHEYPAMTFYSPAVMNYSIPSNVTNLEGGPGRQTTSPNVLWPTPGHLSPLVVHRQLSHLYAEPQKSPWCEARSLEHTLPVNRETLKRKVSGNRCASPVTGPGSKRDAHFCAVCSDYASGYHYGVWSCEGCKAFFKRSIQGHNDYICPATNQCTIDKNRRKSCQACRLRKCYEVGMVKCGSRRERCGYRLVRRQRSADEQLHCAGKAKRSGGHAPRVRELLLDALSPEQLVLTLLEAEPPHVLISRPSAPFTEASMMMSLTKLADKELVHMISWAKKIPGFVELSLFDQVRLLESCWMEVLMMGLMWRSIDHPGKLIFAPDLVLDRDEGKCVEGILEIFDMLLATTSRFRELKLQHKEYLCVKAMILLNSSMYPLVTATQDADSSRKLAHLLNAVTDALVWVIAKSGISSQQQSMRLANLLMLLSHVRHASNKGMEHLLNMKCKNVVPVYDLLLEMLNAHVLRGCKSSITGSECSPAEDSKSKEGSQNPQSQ
Sequence of Peroxisome proliferator-activated receptor gamma (Homo sapiens) (P37231 whole entry, looked up, the tested form may be a part): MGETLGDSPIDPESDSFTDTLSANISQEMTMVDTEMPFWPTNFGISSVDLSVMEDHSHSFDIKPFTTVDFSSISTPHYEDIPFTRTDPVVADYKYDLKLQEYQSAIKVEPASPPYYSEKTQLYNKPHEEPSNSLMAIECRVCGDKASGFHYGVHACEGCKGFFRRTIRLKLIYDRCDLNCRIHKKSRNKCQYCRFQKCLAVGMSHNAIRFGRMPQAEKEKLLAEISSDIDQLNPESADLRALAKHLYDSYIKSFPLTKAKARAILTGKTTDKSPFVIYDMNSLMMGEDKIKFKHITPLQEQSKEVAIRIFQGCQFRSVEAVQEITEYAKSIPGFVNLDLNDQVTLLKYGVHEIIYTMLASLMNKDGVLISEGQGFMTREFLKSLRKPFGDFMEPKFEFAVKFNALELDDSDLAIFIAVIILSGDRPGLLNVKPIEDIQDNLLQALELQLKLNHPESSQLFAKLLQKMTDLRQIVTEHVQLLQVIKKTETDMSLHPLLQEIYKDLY
Sequence of Retinoic acid receptor RXR-alpha (Homo sapiens) (P19793 whole entry, looked up, the tested form may be a part): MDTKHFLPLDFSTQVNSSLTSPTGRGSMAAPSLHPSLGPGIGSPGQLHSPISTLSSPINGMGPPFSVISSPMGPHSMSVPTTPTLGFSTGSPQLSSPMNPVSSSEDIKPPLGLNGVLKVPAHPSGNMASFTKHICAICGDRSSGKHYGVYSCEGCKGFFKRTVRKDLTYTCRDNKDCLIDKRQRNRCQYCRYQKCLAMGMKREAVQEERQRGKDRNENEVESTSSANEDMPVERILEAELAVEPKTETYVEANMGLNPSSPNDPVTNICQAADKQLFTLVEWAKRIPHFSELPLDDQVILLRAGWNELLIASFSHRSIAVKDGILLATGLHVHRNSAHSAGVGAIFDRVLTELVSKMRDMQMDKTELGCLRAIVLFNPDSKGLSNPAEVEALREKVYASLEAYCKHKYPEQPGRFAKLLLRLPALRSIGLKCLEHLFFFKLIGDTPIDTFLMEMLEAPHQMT
Sequence of Nuclear receptor subfamily 1 group I member 2 (Homo sapiens) (O75469 whole entry, looked up): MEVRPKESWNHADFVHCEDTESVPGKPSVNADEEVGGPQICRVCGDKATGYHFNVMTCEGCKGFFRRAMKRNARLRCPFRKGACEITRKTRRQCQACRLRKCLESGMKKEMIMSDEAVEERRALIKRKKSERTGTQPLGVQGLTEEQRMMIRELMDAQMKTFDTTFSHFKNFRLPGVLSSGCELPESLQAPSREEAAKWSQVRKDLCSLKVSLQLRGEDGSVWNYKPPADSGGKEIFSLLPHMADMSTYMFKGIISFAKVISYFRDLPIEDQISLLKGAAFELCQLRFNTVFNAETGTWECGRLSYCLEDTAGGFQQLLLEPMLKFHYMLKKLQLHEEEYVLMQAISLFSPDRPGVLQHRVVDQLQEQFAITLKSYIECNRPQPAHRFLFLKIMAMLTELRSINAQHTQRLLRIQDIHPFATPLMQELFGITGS
Sequence of rat Androgen Receptor (AR), Ar (gene 24208) (P15207 whole entry, looked up): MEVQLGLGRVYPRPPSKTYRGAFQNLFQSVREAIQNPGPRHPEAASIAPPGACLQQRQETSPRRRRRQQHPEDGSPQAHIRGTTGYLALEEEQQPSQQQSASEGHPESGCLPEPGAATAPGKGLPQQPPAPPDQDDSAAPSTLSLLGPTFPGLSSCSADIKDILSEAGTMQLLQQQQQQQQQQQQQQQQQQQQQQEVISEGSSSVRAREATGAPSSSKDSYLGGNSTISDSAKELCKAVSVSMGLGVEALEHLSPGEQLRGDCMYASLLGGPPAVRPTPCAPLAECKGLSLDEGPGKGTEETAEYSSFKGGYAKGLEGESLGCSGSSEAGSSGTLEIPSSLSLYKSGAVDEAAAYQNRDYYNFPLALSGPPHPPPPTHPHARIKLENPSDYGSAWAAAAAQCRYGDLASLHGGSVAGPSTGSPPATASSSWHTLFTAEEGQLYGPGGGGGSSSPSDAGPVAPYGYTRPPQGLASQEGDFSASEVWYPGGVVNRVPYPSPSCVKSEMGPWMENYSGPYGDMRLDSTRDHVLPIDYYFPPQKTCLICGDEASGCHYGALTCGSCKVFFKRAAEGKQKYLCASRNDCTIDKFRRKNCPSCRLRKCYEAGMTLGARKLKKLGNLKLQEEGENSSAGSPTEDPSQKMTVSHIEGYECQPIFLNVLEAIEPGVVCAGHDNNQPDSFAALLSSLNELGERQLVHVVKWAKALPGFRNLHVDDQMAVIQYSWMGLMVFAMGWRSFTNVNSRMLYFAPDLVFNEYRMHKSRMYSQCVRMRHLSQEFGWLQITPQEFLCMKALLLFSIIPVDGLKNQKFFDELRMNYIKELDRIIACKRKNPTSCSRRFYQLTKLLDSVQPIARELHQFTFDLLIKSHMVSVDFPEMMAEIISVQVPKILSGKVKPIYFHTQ
Sequence of Bile acid receptor (Homo sapiens) (Q96RI1 whole entry, looked up, the tested form may be a part): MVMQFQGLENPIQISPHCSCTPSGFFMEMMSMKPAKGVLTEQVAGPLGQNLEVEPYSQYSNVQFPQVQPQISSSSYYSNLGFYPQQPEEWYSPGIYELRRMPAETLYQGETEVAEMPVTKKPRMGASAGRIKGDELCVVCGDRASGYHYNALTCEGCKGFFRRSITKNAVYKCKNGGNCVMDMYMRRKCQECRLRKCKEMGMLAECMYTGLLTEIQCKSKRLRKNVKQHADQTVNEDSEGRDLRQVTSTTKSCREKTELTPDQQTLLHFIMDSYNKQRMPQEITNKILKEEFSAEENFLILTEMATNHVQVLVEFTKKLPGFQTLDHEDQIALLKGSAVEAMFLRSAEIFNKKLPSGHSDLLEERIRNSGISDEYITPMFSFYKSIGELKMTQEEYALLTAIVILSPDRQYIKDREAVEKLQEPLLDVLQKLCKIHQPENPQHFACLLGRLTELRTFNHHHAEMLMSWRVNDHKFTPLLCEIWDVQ
Sequence of guinea pig Sigma Receptor, Non-selective Binding, SIGMAR1 (gene 100135589) (Q60492 whole entry, looked up): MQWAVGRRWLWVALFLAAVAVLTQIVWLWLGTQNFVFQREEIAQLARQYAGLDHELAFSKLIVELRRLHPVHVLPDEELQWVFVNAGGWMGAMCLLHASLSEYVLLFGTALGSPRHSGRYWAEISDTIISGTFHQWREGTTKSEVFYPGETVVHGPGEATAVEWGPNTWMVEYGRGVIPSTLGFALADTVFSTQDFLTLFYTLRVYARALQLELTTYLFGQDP
Sequence of human Dopamine Transporter (DAT), SLC6A3 (gene 6531) (Q01959 whole entry, looked up): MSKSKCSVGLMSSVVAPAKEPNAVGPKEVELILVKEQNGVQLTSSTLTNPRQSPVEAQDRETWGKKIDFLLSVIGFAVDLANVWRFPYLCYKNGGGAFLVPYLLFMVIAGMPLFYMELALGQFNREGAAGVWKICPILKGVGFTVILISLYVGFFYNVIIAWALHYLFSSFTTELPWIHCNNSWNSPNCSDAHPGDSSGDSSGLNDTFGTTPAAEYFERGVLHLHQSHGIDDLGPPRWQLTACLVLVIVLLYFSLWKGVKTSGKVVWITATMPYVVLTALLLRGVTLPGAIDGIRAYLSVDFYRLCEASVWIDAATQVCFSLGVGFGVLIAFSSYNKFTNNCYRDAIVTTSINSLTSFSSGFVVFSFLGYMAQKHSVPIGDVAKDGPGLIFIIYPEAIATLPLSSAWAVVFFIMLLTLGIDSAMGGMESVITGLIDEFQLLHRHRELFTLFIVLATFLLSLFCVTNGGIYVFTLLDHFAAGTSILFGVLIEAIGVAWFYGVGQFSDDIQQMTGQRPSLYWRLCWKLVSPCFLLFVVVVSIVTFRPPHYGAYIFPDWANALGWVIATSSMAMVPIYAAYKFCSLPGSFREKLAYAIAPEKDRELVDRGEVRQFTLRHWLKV
Sequence of human Norepinephrine Transporter (NET), SLC6A2 (gene 6530) (P23975 whole entry, looked up): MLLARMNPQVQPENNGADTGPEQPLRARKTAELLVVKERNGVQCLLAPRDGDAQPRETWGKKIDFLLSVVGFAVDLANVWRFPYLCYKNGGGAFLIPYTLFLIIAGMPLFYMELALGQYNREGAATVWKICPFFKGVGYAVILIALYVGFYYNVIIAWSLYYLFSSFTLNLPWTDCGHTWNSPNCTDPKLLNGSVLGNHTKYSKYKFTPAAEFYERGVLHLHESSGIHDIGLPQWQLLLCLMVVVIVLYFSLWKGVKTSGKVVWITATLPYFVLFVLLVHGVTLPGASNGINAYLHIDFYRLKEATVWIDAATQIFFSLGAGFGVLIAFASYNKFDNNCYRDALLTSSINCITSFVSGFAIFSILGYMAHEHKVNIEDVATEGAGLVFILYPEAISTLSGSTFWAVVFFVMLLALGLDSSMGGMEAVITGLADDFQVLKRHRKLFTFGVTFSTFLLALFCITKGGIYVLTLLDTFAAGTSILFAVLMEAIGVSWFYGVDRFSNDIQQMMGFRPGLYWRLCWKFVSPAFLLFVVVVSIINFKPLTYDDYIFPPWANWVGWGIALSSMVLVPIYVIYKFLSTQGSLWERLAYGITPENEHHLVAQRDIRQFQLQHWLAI

CCCCCCCCN1CCCC1=O
outcome [1]: inactive
outcome [2]: inactive
AC50 [3]: 50 µM (active)
outcome [4]: inactive
outcome [5]: inactive
outcome [6]: inactive
outcome [7]: inactive
outcome [8]: inactive
outcome [9]: inactive

CCCCCCCCC=CCCCCCCCC1=NCCN1CCO
AC50 [10]: 7.33 µM (active)
outcome [11]: inactive
outcome [7]: inactive
outcome [8]: inactive

CC(C)c1ccccc1O
outcome [1]: inactive
outcome [2]: inactive
outcome [3]: inactive
outcome [5]: inactive
outcome [6]: inactive

Cc1ccc(S(=O)(=O)Oc2ccc(N=Nc3ccc(-c4ccc(N=Nc5c(O)ccc6cc(S(=O)(=O)O)cc(S(=O)(=O)O)c56)c(C)c4)cc3C)cc2)cc1
AC50 [1]: 0.701 µM (active)
AC50 [10]: 0.463 µM (active)
outcome [12]: inactive
outcome [2]: inactive
outcome [4]: inactive
AC50 [5]: 35 µM (active)
outcome [6]: inactive
outcome [7]: inactive
outcome [8]: inactive

CCCCCCCCCCCCN1CCCCCC1=O
outcome [1]: inactive
outcome [2]: inactive
AC50 [3]: 11.3 µM (active)
AC50 [5]: 44.3 µM (active)
outcome [8]: inactive

O=C1NC2NC(=O)NC2N1 (stereo unspecified)
outcome [1]: inactive
AC50 [2]: 7.06 µM (active)
outcome [3]: inactive
outcome [4]: inactive
outcome [5]: inactive
outcome [6]: inactive
outcome [7]: inactive
outcome [8]: inactive

CN(c1nccc(=O)[nH]1)C1CCN(c2nc3ccccc3n2Cc2ccc(F)cc2)CC1
AC50 [13]: 0.976 µM (active)
AC50 [14]: 1.76 µM (active)
AC50 [15]: 11.5 µM (active)
outcome [16]: inactive

C=C(C)[C@H]1CC=C(C)C(=O)C1
outcome [10]: inactive

OCCc1ccccc1
outcome [1]: inactive
outcome [4]: inactive
outcome [6]: inactive
outcome [7]: inactive
outcome [8]: inactive

Oc1ccc2cc(SSc3ccc4cc(O)ccc4c3)ccc2c1
outcome [1]: inactive
outcome [12]: inactive
AC50 [4]: 75.3 µM (active)
AC50 [5]: 78.7 µM (active)
AC50 [6]: 19.7 µM (active)
outcome [7]: inactive
outcome [8]: inactive

Clc1ccc(C(c2ccccc2Cl)C(Cl)Cl)cc1 (stereo unspecified)
outcome [1]: inactive
AC50 [2]: 5.53 µM (active)
outcome [5]: inactive
outcome [8]: inactive

CCOc1ccc(N=Nc2ccc(C=Cc3ccc(N=Nc4ccc(OCC)cc4)cc3S(=O)(=O)O)c(S(=O)(=O)O)c2)cc1
AC50 [1]: 0.695 µM (active)
outcome [12]: inactive
outcome [5]: inactive
outcome [6]: inactive
outcome [7]: inactive
outcome [8]: inactive

CCCCC(CC)COC(=O)c1ccc(O)cc1 (stereo unspecified)
outcome [1]: inactive
AC50 [2]: 1.92 µM (active)
outcome [5]: inactive

COc1ccc(CCN2CCC(Nc3nc4ccccc4n3Cc3ccc(F)cc3)CC2)cc1
AC50 [13]: 1.24 µM (active)
AC50 [14]: 4.41 µM (active)
AC50 [15]: 3.89 µM (active)
AC50 [17]: 2.26 µM (active)
AC50 [16]: 2.52 µM (active)
AC50 [9]: 1.49 µM (active)

CCCCCCCC(=O)OCC(O)CO (stereo unspecified)
outcome [1]: inactive
outcome [2]: inactive
outcome [5]: inactive
outcome [7]: inactive
outcome [8]: inactive
